The record followed here is ChEMBL document CHEMBL1157539, “Thousands of chemical starting points for antimalarial lead identification” (Nature, 2010).

One test deals with Plasmodium falciparum. The test is described as follows: GSK_TCMDC: Inhibition of Plasmodium falciparum Dd2 in whole red blood cells, using parasite LDH activity as an index of growth. Test compounds present at 2uM. Format: functional.
Regarding `NC(CC1CC(=O)N1CC(=O)O)C(=O)O` (stereo not given), the Inhibition (commonly the percentage by which the read-out fell short of the control) was found to be 0%.

Turning to `Cc1cnc(NC(=O)c2cn(-c3ccccc3)nc2-c2cccs2)s1`, the Inhibition was determined as 1%.

Compound `O=C(Nc1ccc(OC2CCN(Cc3ccc(F)cc3)C2)c(Cl)c1)c1ccsc1.O=C(O)C(F)(F)F` (stereo not given) gave an Inhibition of 95%.

Regarding `CCN(c1ccccc1)S(=O)(=O)c1ccc(NC(=O)c2cc(-c3cc(C)ccc3O)n[nH]2)cc1`, the Inhibition came out at 55%.

Compound `Cc1cccc2nc(-c3ccc(-c4cccc(NC(=O)C(C)CN(C)C)c4)cc3)[nH]c12` (stereo not given) showed an Inhibition of 61%.

Turning to `Cl.NCC1(c2nc(-c3ccc(Cl)c(O)c3)c(-c3ccncc3)[nH]2)CCCCC1`, the Inhibition amounted to 98%.

On to `O=C(Nc1cccc(-c2ccc(CN3CCC(O)CC3)cc2)c1)c1ccc(Cl)cc1.O=C(O)C(F)(F)F`, for which the Inhibition was 8%.

With `O=C(C=Cc1ccc(-c2ccccc2)cc1)N1CCC(CCN2CCC(c3c[nH]c4ccccc34)CC2)CC1`, the Inhibition was 16%.

For the compound `CCCCc1ccc(C(=O)NC2CCN(C[C@H](O)c3ccnc4ccc(OC)cc34)CC2)cc1`, the Inhibition was 22%.

The compound `O=C(O)c1ccc(OCOCOc2ccc(C(=O)O)c(O)c2)cc1O` registered an Inhibition of 0%.

As for `O=C1CC(C(=O)Nc2cccc(-c3cccc(-c4nc5ccccc5[nH]4)c3)c2)c2ccccc2N1` (stereo not given), the Inhibition was found to be 32%.

In the case of `CCCCCCNC(=O)C1Cc2c([nH]c3ccc(Br)cc23)C2(CCN(CCc3ccccc3)CC2)N1` (stereo not given), the Inhibition was determined as 94%.

Compound `COc1cc(F)c2ncc(Cl)c(CCN3CCC(NCc4ccc5c(c4)OCCO5)CC3)c2c1.Cl` yielded an Inhibition of 92%.

`CC(C)(C)c1ccc2nccc(Nc3cccc(O)c3)c2c1` came in with an Inhibition of 100%.

In the case of `Cl.N#Cc1ccc2c(c1)CCN(CCC1CCC(NC(=O)c3cc4cccc([N+](=O)[O-])c4[nH]3)CC1)C2` (stereo not given), the Inhibition was 28%.

In the next test the test system is HepG2. Kind of test: GSK_TCMDC: Percent inhibition of human HepG2 cell line. Test compounds present at 10uM. It is filed as functional.
Turning to `FC(F)(F)c1ccc2[nH]c(-c3cccc(-c4ccc(CNCc5cnn(-c6ccccc6)n5)cc4)c3)nc2c1.O=C(O)C(F)(F)F`, the Inhibition was found to be 14%.

The compound `CC(C)(C)NCCN(Cc1ccc(-c2ccc(C(F)(F)F)cc2)cc1)C(=O)Cn1c(SCc2ccc(F)cc2)nc(=O)c2c1CCC2.O=C(O)C(O)C(O)C(=O)O` came in with an Inhibition of 64%.

With `O=C(CCc1c[nH]cn1)Nc1ccc(-c2ccc(-c3nc4cc(F)ccc4[nH]3)cc2)cc1`, the Inhibition is 26%.

`CC(=O)Nc1nc(C(=O)Nc2ccc(-c3cccc(-c4nc5cc(F)ccc5[nH]4)c3)cc2)cs1` had an Inhibition of 86%.

Take `CCCCCCc1cc2cc(-c3nc(-c4ccc(OC)cc4)cs3)c(=O)oc2cc1O`: the Inhibition was 45%.

`Cc1ccc2[nH]c(C)cc(=NN=Cc3ccccc3F)c2c1`: the Inhibition amounted to 36%.

Consider `CC1(C)CC(NC(=O)NC2CCN(Cc3ccccc3)CC2)CC(C)(CNC(=O)NC2CCN(Cc3ccccc3)CC2)C1` (stereo not given), for which the Inhibition is reported as 10%.

In the case of `COc1ccc(Nc2nccc(NCC(O)c3ccc(C(F)(F)F)cc3)n2)cc1` (stereo not given), the Inhibition is 6%.

In turn, `CC1(C)N=C(N)N=C(N)N1c1cccc(C(F)(F)F)c1.Cl` came in with an Inhibition of 60%.

As for `CN1CCN(CCCN(Cc2ccc(-c3ccc(CNCc4ccc5c(c4)OCO5)cc3)cc2)C(=O)Nc2ccccc2)CC1.O=C(O)C(F)(F)F`, the Inhibition was determined as 36%.

As for `CCCCCCSc1nnc(COc2cccc3ccccc23)n1-c1ccc(OC)cc1`, the Inhibition is on record as 19%.

On to `CN(Cc1ccc(-c2ccc(C(F)(F)F)cc2)cc1)C(=O)Cn1c(CCc2cccc(F)c2F)nc(=O)c2ccc(N3CCN(CCN4CCCCC4)CC3)nc21.O=C(O)C(O)C(O)C(=O)O`, for which the Inhibition is reported as 100%.

`O=S(=O)(Nc1ccc(CCN2CCCCC2CCN2CCCC2)cc1)c1cccc2cccnc12` (stereo not given) gave an Inhibition of 20%.

`Cl.O=C(NC1CCN(CC2(c3ccc(Cl)cc3)CCCCC2)CC1)c1cc[nH]n1` displayed an Inhibition of 0%.

For the compound `CCn1c(C2CCN(CCC3CCN(C(=O)/C=C/c4ccc(Cl)c(Cl)c4)CC3)CC2)nc2ccccc21`, the Inhibition came to 17%.

As for `CCN(CC)CCN(Cc1ccc(-c2ccc(C(F)(F)F)cc2)cc1)C(=O)Cn1cc(Cc2cnn(C)c2)c(=O)nc1/C=C/c1ccc(F)cc1.O=C(O)C(O)C(O)C(=O)O`, the Inhibition is 6%.

As for `c1ccc(-c2csc(Nc3nc4cc5c(cc4s3)OCO5)n2)nc1`, the Inhibition turned out to be 46%.

`CC(C)NCc1ccc(-c2ccc(-c3nc4cc(F)ccc4[nH]3)cc2)cc1.O=C(O)C(F)(F)F` came in with an Inhibition of 14%.

As to `Clc1ccc(CNC2CCN(CC3CCCCC3)CC2)cc1.O=C(O)C(F)(F)F`, the Inhibition came out at 12%.

The compound `CC(C)c1cc2c(ccc3nc(N)nc(N)c32)o1` displayed an Inhibition of 66%.

Compound `CCCCCc1cc(OCCN(C)C)cc2c1C(=O)CC(C)(C)O2.Cl` showed an Inhibition of 5%.

In turn, `CS(=O)(=O)c1ccc(CNCc2ccc(-c3cccc(-c4nc5ccccc5[nH]4)c3)cc2)cc1.O=C(O)C(F)(F)F` displayed an Inhibition of 17%.

On to `CN1CCN(c2cc(NC(=O)Nc3ccc(-c4ccncc4)c(Cl)c3)ccc2Br)CC1`, for which the Inhibition is reported as 23%.

Compound `CC1(C)Cc2c([nH]c3ccccc23)C(CCCCCCCCC2=NC(C)(C)Cc3c2[nH]c2ccccc32)=N1.Cl` yielded an Inhibition of 100%.

For `Cc1ccc(C)c(S(=O)(=O)Nc2ccc(Br)cc2C(=O)Nc2cccc(C(F)(F)F)c2)c1`, the Inhibition is reported as 56%.

Consider `NC(CC1CC(=O)N1CC(=O)O)C(=O)O` (stereo not given), for which the Inhibition is recorded as 56%.

As for `Cc1cnc(NC(=O)c2cn(-c3ccccc3)nc2-c2cccs2)s1`, the Inhibition turned out to be 0%.

`O=C(Nc1ccc(OC2CCN(Cc3ccc(F)cc3)C2)c(Cl)c1)c1ccsc1.O=C(O)C(F)(F)F` (stereo not given) registered an Inhibition of 26%.

With `CCN(c1ccccc1)S(=O)(=O)c1ccc(NC(=O)c2cc(-c3cc(C)ccc3O)n[nH]2)cc1`, the Inhibition is on record as 49%.

On to `Cc1cccc2nc(-c3ccc(-c4cccc(NC(=O)C(C)CN(C)C)c4)cc3)[nH]c12` (stereo not given), for which the Inhibition worked out at 20%.

The compound `Cl.NCC1(c2nc(-c3ccc(Cl)c(O)c3)c(-c3ccncc3)[nH]2)CCCCC1` displayed an Inhibition of 48%.

`O=C(Nc1cccc(-c2ccc(CN3CCC(O)CC3)cc2)c1)c1ccc(Cl)cc1.O=C(O)C(F)(F)F` came in with an Inhibition of 46%.

In turn, `O=C(C=Cc1ccc(-c2ccccc2)cc1)N1CCC(CCN2CCC(c3c[nH]c4ccccc34)CC2)CC1` returned an Inhibition of 44%.

`CCCCc1ccc(C(=O)NC2CCN(C[C@H](O)c3ccnc4ccc(OC)cc34)CC2)cc1` registered an Inhibition of 24%.

The compound `O=C(O)c1ccc(OCOCOc2ccc(C(=O)O)c(O)c2)cc1O` had an Inhibition of 0%.

`O=C1CC(C(=O)Nc2cccc(-c3cccc(-c4nc5ccccc5[nH]4)c3)c2)c2ccccc2N1` (stereo not given) came in with an Inhibition of 0%.

As for `CCCCCCNC(=O)C1Cc2c([nH]c3ccc(Br)cc23)C2(CCN(CCc3ccccc3)CC2)N1` (stereo not given), the Inhibition turned out to be 36%.

For the compound `COc1cc(F)c2ncc(Cl)c(CCN3CCC(NCc4ccc5c(c4)OCCO5)CC3)c2c1.Cl`, the Inhibition was found to be 35%.

The compound `CC(C)(C)c1ccc2nccc(Nc3cccc(O)c3)c2c1` yielded an Inhibition of 8%.

Compound `Cl.N#Cc1ccc2c(c1)CCN(CCC1CCC(NC(=O)c3cc4cccc([N+](=O)[O-])c4[nH]3)CC1)C2` (stereo not given) registered an Inhibition of 0%.
